Data from PubChem BioAssay (EPA / NIEHS).
Records with an inconclusive call do not appear. Calls of active or inactive are those of the source. Rule for the calls: active = hit-call score of the fitted dose curve at least 0.9, where 1 is the maximum; inconclusive = response in the unintended direction; inactive = score below 0.9.

How the values were obtained:
[1] = TAMU_HCS_1.5hr_SingleDonor1434_Cytotoxicity: Cytotoxicity Assessment using High-content Screening (HCS) Fluorescent Imaging for the Texas A&M University (TAMU) 1.5-hr Human Induced Pluripotent Stem Cell (iPSC)-derived Cardiotoxicity Assay (AID 2284234)
Summary of the method: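 Nuclear counts from Hoechst 33342 imaging define cytotoxicity here, with EC10 (10% cell-count loss relative to DMSO) as point of departure. iPSC cardiomyocytes received 0.2-100 uM test chemical in 0.5% DMSO for 1.5 h at 37 C.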

[2] = TAMU_PeakParms_SingleDonor1434_QT: Texas A&M University (TAMU) 1.5-hr Human Induced Pluripotent Stem Cell (iPSC)-derived Cardiomyocytes Calcium (Ca+2) Flux Assay for Cardiotoxicity: QT (decay-rise ratio) (AID 2284235)
Summary of the method: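 Decay/rise ratio of calcium-flux fluorescence scored after 90 min exposure (37C) of donor 1434 iPSC cardiomyocytes to 0.2–100 uM (0.5% DMSO). Beat-cessation and severe-notch points removed; POD is EC05, a 5% rise over DMSO.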

SMILES	outcome [1]	outcome [2]
ClC1=C(Cl)[C@]2(Cl)[C@@H]3[C@@H]4C[C@@H]([C@H]5O[C@@H]45)[C@@H]3[C@@]1(Cl)C2(Cl)Cl	inactive	inactive
C=CC(N)=O	–	inactive
